# Data: PubChem BioAssay
# The source made the active and inactive calls.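 Rule for the calls, unless noted: active = mean z-score across replicates of 1.96 or higher in either the MELAS or the Rieske mutant cell line; inactive = the rest.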
# How the values were obtained:
# [1] = sensitizers of A549 cells to miR-34 induction, primary screen, imaging, A549 dox-inducible miR-34, nuclei and caspase counts (AID 1347080;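 active = compounds whose cell count with miR-34 switched on is under 0.7 times the count with it off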); conditions: A549 miR-34 inducible, Hoechst nuclei count, 48 h
# [2] = survival rescue of mitochondrial mutant cells in low glucose, primary screen, MELAS cybrids, Rieske KO mouse fibroblasts, CellTiter-Glo (AID 1508586);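 note: z relative to plate mean and SD of compound and empty wells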
# [3] = stronger effect = lower value, cell number ratio, induced over uninduced
# [4] = measured here: relative caspase fold change +Dox/-Dox
# [5] = measured here: total cells with miR-34 induction, stronger effect = lower value
# [6] = measured here: total cells without miR-34 induction
# [7] = MELAS cybrid survival, CellTiter-Glo 48 h, stronger effect = higher value
# [8] = Rieske KO mouse fibroblast survival, CellTiter-Glo 72 h
# Note: test concentration not given here.
SMILES,"fold change [1, 3]","fold change [1, 4]","cell count [1, 5]","cell count [1, 6]","z-score [2, 7]","z-score [2, 8]"
C=C[C@@]1(C)CC(OC(=O)CSC2C[C@H]3CC[C@@H](C2)N3C)[C@]2(C)C(C)CC[C@]3(CCC(=O)[C@H]32)C(C)C1O (stereo partly drawn),0.984 (inactive),1.2,7780,7910,2.23 (active),5.36
C[C@]12C[C@@]3(O)O[C@@H](O1)[C@]1(COC(=O)c4ccccc4)[C@H]3C[C@@]12OC1OC(CO)C(O)C(O)C1O (stereo partly drawn),0.87 (inactive),0.575,8970,10300,-0.445 (inactive),-0.113
CCC1=CC2CN(C1)Cc1c([nH]c3ccccc13)[C@@](C(=O)OC)(c1cc3c(cc1OC)N(C)[C@@H]1[C@@]34CCN3CC=C[C@@](CC)(C(OC(C)=O)[C@]1(O)C(=O)OC)[C@@H]34)C2 (stereo partly drawn),1.11 (inactive),0.608,1810,1620,2.06 (active),-0.337
O=C(O[C@H]1CN2CCC1CC2)N1CCc2ccccc2C1c1ccccc1 (stereo partly drawn),0.932 (inactive),0.636,6880,7380,-0.171 (inactive),0.000903
CNC(=O)C(Cc1ccccc1)NC(=O)C(CC(C)C)C(CSc1cccs1)C(=O)NO (stereo not drawn),0.843 (inactive),0.442,6630,7870,0.43 (inactive),1.14
O=C(O)C(Cc1ccccc1[N+](=O)[O-])=NNC1=NC(c2ccc(Cl)c(Cl)c2)CS1 (stereo not drawn),0.88 (inactive),0.284,6240,7100,-0.273 (inactive),0.221
COc1c(C)c(C(=O)c2ccc(N)c(C(=O)O)c2)n2ccccc12,0.908 (inactive),0.344,7600,8370,0.355 (inactive),-2.17
COc1cc(=C2C=c3ccccc3=N2)[nH]c1=Cc1[nH]c(C)cc1C,1.1 (inactive),0.895,1770,1620,2.25 (active),-2.31
COc1cc(-c2cc(-c3cccc(O)c3)cnc2N)cc(OC)c1OC,0.804 (inactive),0.388,5380,6700,-0.34 (inactive),-0.00175
O=C(c1cn(Cc2cncn2Cc2ccc(Br)cc2)cc1-c1cccc2ccccc12)N1CCOCC1,0.999 (inactive),0.553,3260,3270,-0.128 (inactive),-1.26
C#C[C@@]1(O)CC[C@H]2[C@@H]3CCc4cc(OC)ccc4[C@@H]3CC[C@@]21C,0.921 (inactive),0.824,7730,8400,-0.343 (inactive),0.814
CC(O)[C@H]1C(=O)N2C(C(=O)OCOC(=O)C(C)(C)C)=C(SC3CN(C4=NCCS4)C3)C(C)[C@@H]12 (stereo partly drawn),0.943 (inactive),0.543,8990,9530,-0.198 (inactive),-0.552
N#CSc1cc(SC#N)c(N)nc1N,1.07 (inactive),0.703,1940,1820,-0.481 (inactive),-2.9
CC(=O)OC1C[C@@H]2CC[C@@H]3[C@@H](CC[C@]4(C)C(OC(C)=O)C([N+]5(C)CCCCC5)C[C@@H]34)[C@@]2(C)CC1N1CCCCC1 (stereo partly drawn),0.894 (inactive),1.12,8090,9050,-0.47 (inactive),-0.53
COCCOC(=O)C1=C(C)NC(C)=C(C(=O)OCC=Cc2ccccc2)C1c1cccc([N+](=O)[O-])c1 (stereo not drawn),1.06 (inactive),0.275,6590,6240,-0.669 (inactive),0.105
CN(C)c1cc(NC(=O)CNC(C)(C)C)c(O)c2c1C[C@H]1C[C@H]3C(N(C)C)C(=O)C(C(N)=O)=C(O)[C@@]3(O)C(=O)C1=C2O (stereo partly drawn),0.917 (inactive),1.11,8200,8950,-0.43 (inactive),0.225
CN1CCCC1CCO[C@](C)(c1ccccc1)c1ccc(Cl)cc1 (stereo partly drawn),0.919 (inactive),1.18,7530,8200,-0.384 (inactive),0.111
O=NO,0.914 (inactive),1.01,8730,9550,-0.254 (inactive),-0.15
CN(C)Cc1ccc(S(=O)(=O)n2ccc(C=CC(=O)NO)c2)cc1,0.784 (inactive),0.443,1500,1910,-0.566 (inactive),-0.298
CCN1CCN(C(=O)NC(C(=O)NC2C(=O)N3C(C(=O)O)=C(CSc4nnnn4C)CS[C@H]23)c2ccc(O)cc2)C(=O)C1=O (stereo partly drawn),0.907 (inactive),0.724,7730,8520,0.121 (inactive),0.0185
Cn1c(=O)cc(N2CCCC(N)C2)n(Cc2cc(F)ccc2C#N)c1=O (stereo not drawn),0.894 (inactive),0.61,8440,9440,-0.335 (inactive),1.48
Brc1ccc(C2CN3CCSC3=N2)cc1 (stereo not drawn),0.957 (inactive),0.301,9050,9460,-0.426 (inactive),-0.0963
COc1ccc(CC2c3cc(OC)c(OC)cc3CC[N@+]2(C)CCC(=O)OCCCCCOC(=O)CC[N@@+]2(C)CCc3cc(OC)c(OC)cc3C2Cc2ccc(OC)c(OC)c2)cc1OC (stereo partly drawn),0.844 (inactive),1.36,7940,9400,-0.391 (inactive),0.533
